Screens as filed in PubChem BioAssay.
Hits are enriched below; roughly 3.3% of the tested compounds scored in any of these assays.
Sm TGR block – inhibitors of Schistosoma mansoni thioredoxin glutathione reductase | purified TGR, DTNB reduction, TNB absorbance 405 nm | Q962Y6 | Potency, µM (series often up to 114 µM), inactives show at the highest dose activity change, negative = inhibition, most hits filed as inhibitors | actives 3% (n = 360,000); further: nearly all actives have a fitted effect of over 60% in size
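Kinetic colorimetric format: TGR-catalysed, NADPH-driven DTNB reduction monitored via TNB absorbance. Enzyme dispensed at 20 nM; compound exposure 15 min at room temperature before reaction start.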
AmpC inh detg – inhibitors of E. coli AmpC beta-lactamase with detergent | P00811 | AmpC hydrolysis of nitrocefin, absorbance 480 nm, 0.01% Triton | Potency, µM (highest dose often 114 µM), for the others: top-dose activity change, negative = inhibition, actives largely listed as inhibitors | actives 0.041% (n = 370,000) | AID 485294;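 further: 0% = no-compound wells and -100% = no-enzyme wells; nearly all actives have a fitted effect of over 25% in size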
Target sequence (P00811 whole entry, looked up): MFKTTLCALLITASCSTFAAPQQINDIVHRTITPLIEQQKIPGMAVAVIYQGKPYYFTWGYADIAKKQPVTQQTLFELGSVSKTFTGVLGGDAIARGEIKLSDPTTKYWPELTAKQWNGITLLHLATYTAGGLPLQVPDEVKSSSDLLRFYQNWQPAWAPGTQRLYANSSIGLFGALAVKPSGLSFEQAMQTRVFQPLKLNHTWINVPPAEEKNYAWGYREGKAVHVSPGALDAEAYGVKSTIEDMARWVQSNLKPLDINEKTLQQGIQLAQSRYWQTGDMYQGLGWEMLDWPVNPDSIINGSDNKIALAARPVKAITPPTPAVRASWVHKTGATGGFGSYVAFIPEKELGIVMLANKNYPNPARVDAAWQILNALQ
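20 mM phosphate pH 7.0 + 0.01% (detergent screen) or 0.0001% Triton X-100; 5.3 nM AmpC reagent; cpd preinc 15 min RT; nitrocefin (800 uM stock) to start; A480 q20 s × 4 min; Activity was normalised to no-enzyme and no-compound control wells.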
AmpC no deterg – inhibitors of E. coli AmpC beta-lactamase without detergent; AID 485341; Potency, µM (series often up to 57.1 µM), for inactives: at the highest dose activity change, negative = inhibition, hits mostly inhibitors; P00811; actives 0.52% (n = 330,000); AmpC nitrocefin hydrolysis, absorbance 480 nm, 0.0001% Triton;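 further: plate controls were no compound for no effect and no enzyme for full effect; nearly all actives have a fitted effect of over 20% in size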
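AmpC (5.3 nM in the dispensed reagent) in 20 mM phosphate pH 7.0 with 0.01% (detergent screen) or 0.0001% Triton X-100 was preincubated with compounds for 15 min at room temperature. Nitrocefin was then added from an 800 uM solution, and hydrolysis was followed at 480 nm.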
* = called active by the depositor; ? = inconclusive; . = no result given; [ ] = remark or other dose. The call rests on the fitted dose curve; in most records, active means well fitted curve in the direction sought with a large enough effect; inconclusive means small, poorly fitted or top-dose-only effect, or another doubt; inactive means no such curve, though single readings can be large; an effect the other way counts as inactive or inconclusive. Unless noted, on the % scale 0 is the no-effect control and ±100 the full control effect; potency means the concentration at half of the fitted maximal effect.

SMILES	Sm TGR block	AmpC inh detg	AmpC no deterg
CCC(=O)c1ccc(OCCN2CCOCC2)cc1	-10%	?	-5%
CC(C)S(=O)(=O)c1oc(-c2cccs2)nc1S(=O)(=O)c1ccc(F)cc1	0.89µM*	?	.
N#C/C(=C\c1cc(O)c(O)c(O)c1)C(N)=O	13µM*	-10%	-28%
CCn1c(=N)c(C(=O)NC2CCCC2)cc2c(=O)n3ccccc3nc21	-7%	1%	.
CN(C)[C@@H](CO)c1nnc([C@H](Cc2ccc(O)cc2)NC(=O)C2CCNCC2)o1	6%	9%	-31%
Cc1nnc(SCc2nnc(-c3ccccc3Br)o2)n1-c1ccccc1	-4%	?	5.6µM*
COc1ccc(NC(=O)c2cc3c(=O)n(Cc4ccco4)ccc3nc2C)cc1	-21%	?	.
COc1ccccc1N1Cc2ccccc2C1	?	-5%	12%
C=CCN1CC[C@]23c4c5ccc(O)c4OC2C(O)CC[C@@]3(O)[C@H]1C5 (some centres not stated)	.	.	-16%
O=[N+]([O-])c1cc(CN2CCCC2)c2cccnc2c1O	-29%	?	-14%
O=C(/C=C/c1c(Cl)cccc1Cl)N1CCN(c2ncccn2)CC1	-7%	-11%	8%
Cc1ccc(S(=O)(=O)N/N=C\c2ccc([N+](=O)[O-])o2)cc1C	-2%	5%	-1%
CC(=O)c1ccc(NC(=O)c2ccc3c(c2)nnn3C2CCCC2)cc1	8%	3%	.
COc1ccc(Cn2c(-c3ccco3)nc3oc4cc(OC)ccc4c(=O)c3c2=O)cc1	?	-14%	-33%
O=S(=O)(c1ccc(Br)s1)N1CCN(c2ccccc2)CC1	-21%	-9%	-7%
O=C(/C=C/c1ccc(Br)o1)OCc1nc2ccsc2c(=O)[nH]1	45µM*	?	-10%
CCCc1cc(=O)oc2cc(OCC(=O)Nc3ccc(S(N)(=O)=O)cc3)ccc12	-15%	56µM*	28µM*
COc1ccc2c(c1)C(C)=CC(C)(C)N2S(=O)(=O)c1ccc(Br)cc1	6%	1%	-9%
COc1ccc(NC(=S)Nc2ccccc2)cc1	-34%	-7%	-18%
CCOC(=O)N1CCN(C(=O)CS(=O)Cc2nc(-c3cccc(C)c3)oc2C)CC1 (configuration not stated)	?	?	50%
O=C(CCS(=O)(=O)c1ccc(Br)cc1)NCCc1ccccc1	50µM*	-8%	-25%
CCOC(=O)NNc1ccc2nonc2c1[N+](=O)[O-]	16µM*	-5%	-29%
Cc1cccc(C)c1NC(=O)C(c1ccc([N+](=O)[O-])cc1)N(C)C(=O)c1ccccn1 (configuration not stated)	3%	?	-6%
Cc1cc[n+]2n1CC(O)C2 (configuration not stated)	8%	1%	2%
COc1ccc(/C=C/c2ccccc2)cc1[C@H]1[C@@H]2C=CCC[C@@]2(C)C(=O)N1Cc1ccccc1	28µM*	-1%	-9%
SMILES	Sm TGR block	AmpC inh detg	AmpC no deterg
COc1ccc(Cl)c2sc(N(CCN(C)C)C(=O)CCS(=O)(=O)c3ccc(C)cc3)nc12	-30%	?	225%
C=C(C)CNC(=S)Nc1cccc(S(=O)(=O)NC2=NCCC2)c1	56µM*	-2%	139%
COc1ccc(CCNC(=O)C(=O)NCC2OCCN2S(=O)(=O)c2cc(F)ccc2F)cc1OC (configuration not stated)	5%	2%	53%
CCN1C(=O)N(CC)C(=O)C2(Cc3ccccc3N3CCN(c4ccccc4)CC32)C1=O (configuration not stated)	45µM*	5%	49%
O=C(O)CCc1ccc(-c2cccs2)n1CCc1ccccc1	10µM*	-5%	-45%
Cc1cc(/C=C2\SC(N)=NC2=O)c(C)n1-c1ccc(F)cc1	0%	-7%	-38%
CC(C)C(=O)N1CCC(Cc2ccccc2)CC1	0%	1%	1%
COc1ccc(OC)c(NC(=O)Cn2c(CCC(=O)O)ccc2-c2cccs2)c1	?	-9%	.
COC(=O)CCCC1=CC2=C(c3ccccc3)C(=O)C(C)(OC(=O)C3CCCC3)C(=O)C2=CN1c1ccccc1 (configuration not stated)	-15%	-10%	137%
CC(C)(C)NCC(=O)N/N=C/c1ccc(OCc2ccccc2)cc1	.	-4%	75%
N#Cc1ccc(NC(=O)c2ccc3c(c2)nnn3C2CCCC2)cc1	4.5µM*	1%	.
Cn1c(=O)n(-c2ccc(Br)cc2F)c(=O)c2sc3ccccc3c21	4%	11%	.
COCCNC(=O)CS(=O)Cc1nc(-c2ccc(OC)cc2)oc1C (configuration not stated)	-28%	?	-10%
Cc1ccccc1NC(=S)Nc1cccc2cnccc12	?	0%	-18%
CC(C)c1ccc(C2c3c(oc4ccc(Cl)cc4c3=O)C(=O)N2CCCN2CCOCC2)cc1 (configuration not stated)	-13%	-6%	.
CCOC(=O)c1cc2c(=O)n3cccc(C)c3nc2n(Cc2ccco2)c1=NC(=O)c1cccnc1	5.6µM*	-5%	8%
CC1CCc2c(c3ccccc3n2C(=O)CCl)C1 (configuration not stated)	8.9µM*	?	-22%
COC(=O)NC(NS(=O)(=O)c1ccccc1)(C(=O)OC)C(F)(F)F (configuration not stated)	9%	3%	2%
Cc1cccn2c(=O)cc(COc3ccc(NC(=O)c4cccc(F)c4)cc3)nc12	-1%	-4%	.
CCN(CC)CCN(C(=O)CCS(=O)(=O)c1ccccc1)c1nc2cc(C)cc(C)c2s1	?	6%	144%
COc1cccc(NC(=S)Nc2ccc(F)cc2)c1	?	0%	-30%
Cc1cc(NS(=O)(=O)c2ccc(NC(=O)CCCOc3ccccc3C)cc2)no1	0%	2%	-39%
CCN1CCN(CC(=O)n2c3c(c4ccccc42)CC(C)CC3)CC1 (configuration not stated)	-25%	-1%	115%
Cc1cc(-n2c(C)cc(C(=O)CCl)c2C)no1	8.9µM*	-8%	-20%
Cc1ccc(C)c(OCCCC(=O)NC2CCCCC2)c1	-19%	-12%	5%
SMILES	Sm TGR block	AmpC inh detg	AmpC no deterg
COc1ccc(Br)cc1C1Nc2cccc3cccc(c23)N1	?	-16%	-28%
CCOC(=O)C(=O)NCc1ccc(/C=C2/N=C(C)C(C(=O)OCC)=C2O)o1	32µM*	-3%	-24%
COc1ccc(-n2c(=O)cc(N3CCCCCC3)[nH]c2=O)cc1	1%	-1%	-5%
O=C(Nc1csc(Cc2c(Cl)cccc2Cl)n1)NN1CCOCC1	-7%	2%	142%
CCN(C[C@H]1N[C@@](CC)(C(=O)OC)[C@H]2C(=O)N(C)C(=O)[C@@H]12)C(=O)c1ccc(C(C)(C)C)cc1	.	.	109%
O=C(CSc1nnc(CNC(=O)c2ccc(F)cc2)o1)Nc1ccc2c(c1)OCCO2	-25%	3%	-40%
